# The list is not random: actives were taken first. Their share in the collection is about 9.3%.
# FLuc modulator: inhibits or activates purified firefly luciferase, miR-21 counter-screen. Potency, µM (doses to about 57.5 µM), inactives show top-dose activity change, negative = inhibition, hits mostly inhibitors. AID 588342. purified FLuc, Km substrates, luminescence inhibition. actives 6.9% (n = 360,000);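 also: plate controls were vehicle for no effect and reference inhibitor for full effect; nearly all actives have a fitted effect of over 55% in size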
# Target sequence (P08659 whole entry, looked up): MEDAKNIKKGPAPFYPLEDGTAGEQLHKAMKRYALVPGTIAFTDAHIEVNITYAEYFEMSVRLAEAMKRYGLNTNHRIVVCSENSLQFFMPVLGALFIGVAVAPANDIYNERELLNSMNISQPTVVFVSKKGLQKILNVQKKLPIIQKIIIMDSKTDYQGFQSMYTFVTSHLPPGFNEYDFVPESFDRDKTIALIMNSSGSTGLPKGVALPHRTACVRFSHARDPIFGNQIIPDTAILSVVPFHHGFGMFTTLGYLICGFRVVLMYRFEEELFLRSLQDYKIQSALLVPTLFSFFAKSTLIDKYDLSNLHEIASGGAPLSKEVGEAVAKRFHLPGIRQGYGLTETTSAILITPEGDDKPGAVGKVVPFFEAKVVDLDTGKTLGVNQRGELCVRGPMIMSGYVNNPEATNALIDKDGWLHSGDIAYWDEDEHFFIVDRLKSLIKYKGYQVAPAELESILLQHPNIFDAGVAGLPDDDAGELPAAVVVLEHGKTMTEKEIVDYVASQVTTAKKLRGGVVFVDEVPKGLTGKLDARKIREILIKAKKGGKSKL
#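 Biochemical qHTS of compounds, final roughly 60 µM downward over six points, against 10 nM purified firefly luciferase using Km concentrations of substrates (10 uM D-luciferin, 10 uM ATP) in Tris acetate pH 7.5 buffer; luminescence output.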
# ELG1 repair inh: inhibitors of ELG1-dependent DNA repair in HEK293T cells; HEK293T ELG1-luciferase reporter, luminescence, 16 h; DNA damage induced by 5-fluorouridine; Potency, µM (top dose mostly 46.1 µM), without a hit: at the top dose activity change, negative = inhibition, usual class: inhibitors; actives 2.3% (n = 330,000); also: % is scaled to controls: 0 for no effect and ±100 for the full control effect; nearly all actives have a fitted effect of over 55% in size
#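 Quantitative HTS, concentration-response format. 2,000 cells/well co-treated with 5-fluorouridine and compound, 16 hr in 5% CO2 at 37 °C; ONE-Glo luminescence read after 30 min.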
# ELG1 genotox: inducers of genotoxicity in HEK293T ELG1-luciferase cells; HEK293T ELG1-luciferase reporter, luminescence, 16 h; Potency, µM (top dose mostly 46 µM), for the others: at the highest dose activity change, positive = activation, actives largely listed as activators; actives 1.3% (n = 330,000); AID 504466; also: % of control where 0% means no effect; nearly all actives have a fitted effect of over 60% in size
#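 HEK293T cells expressing luciferase-tagged ELG1 were treated with compound or DMSO for 16 hr at 37°C. Luciferase activity was then read after 30 min with ONE-Glo at room temperature; rising signal flags genetic stress.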
# Rab9 promoter act: Rab9 promoter activation; Huh7 Rab9 promoter-luciferase reporter, luminescence, 24 h; Potency, µM (titrated, usually from 9.22 µM), inactives show at the top dose activation, negative = inhibition, usual class: activators; actives 2.8% (n = 320,000); also: % of control where 0% means no effect; nearly all actives have a fitted effect of over 60% in size
#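 Huh7 cells stably carrying a Rab9 promoter-luciferase reporter, 1500 cells per well in OP-MEM I with 10% FBS, treated with compound 24 hours at 37C. Luciferase activity read by luminescence after 10 minutes with Amplite reagent.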
# SMN2 splice up: increases expression of the SMN2 splice variant. HEK293 SMN2-luciferase splicing reporter, luminescence, 30-36 h. Potency, µM (doses to about 46.1 µM), inactives show at the top dose activity change, positive = activation, actives largely listed as activators. actives 2.8% (n = 210,000); also: % of control where 0% means no effect; nearly all actives have a fitted effect of over 55% in size
#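 HEK293 cells carry an SMN2 […]–luciferase reporter in which exon 7 inclusion puts luciferase in frame. Cells were plated 10-12 h before compound addition, then incubated 30-36 h at 37C. ONE-Glo luminescence was read; sodium butyrate at 4.5 mM final served as control.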
# NPC1 promoter act: activators of NPC1 promoter; Huh7 NPC1 promoter luciferase reporter, 24 h; Potency, µM (titrated, usually from 9.22 µM), for inactives: at the top dose activation, usual class: activators; actives 2.4% (n = 320,000); AID 485313; also: % of control where 0% means no effect; nearly all actives have a fitted effect of over 60% in size
#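 Quantitative HTS used a cell-based reporter: Huh7 cells stably bearing the NPC1 promoter upstream of luciferase were treated with compounds for 24 h, and promoter activation was read as luminescence.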
# * hit, by the source's call; ? = inconclusive; . = no result shown; [ ] = another dose, or the depositor's remark. Calls follow the shape of the dose curve; as a rule, active = well fitted curve in the direction sought with a large enough effect; inconclusive = small, poorly fitted or top-dose-only effect, or another doubt; inactive = no such curve, though single readings can be large; an effect the other way counts as inactive or inconclusive. Potency is read from the fitted curve at half-maximal effect.
SMILES,FLuc modulator,ELG1 repair inh,ELG1 genotox,Rab9 promoter act,SMN2 splice up,NPC1 promoter act
Cc1ccc(-n2nnc(-c3cc4ccccc4nc3Cl)n2)cc1,6.01µM*,?,?,4.47µM*,.,?
CCC(=O)N1CCN(c2ccc(NC(=O)c3ccc(Br)o3)cc2)CC1,-12.8%,?,15.4%,1.3%,12.7%,7.6%
COc1ccc2nc(NC(=O)c3cccc(OCc4c(C)noc4C)c3)sc2c1,1.51µM*,25.9µM*,-16.6%,4.9%,-22.8%,-8.8%
Cc1ccc(OCc2nc(-c3ccc(Cl)cc3)n[nH]2)cc1,?,29.5%,2.5%,12.8%,-23.0%,3.0%
COC(=O)C/C=C/[C@@H](C)[C@H](NC(=O)OCC(Cl)(Cl)Cl)c1ccc2ccccc2c1,.,.,.,.,-4.5%,.
O=C(Nc1nc2cc3c(cc2s1)OCO3)c1ccc(N2C(=O)CCC2=O)cc1,-9.9%,0.0%,-1.6%,9.0%,.,1.5%
Cc1ccc(S(=O)(=O)NCC(=O)N(CC(=O)NCc2ccco2)Cc2ccc(F)cc2)cc1,-2.1%,11.9%,-4.3%,-3.8%,.,?
Cc1ccn2cc(CSc3ccccc3N)nc2c1,10.7µM*,?,?,0.631µM*,?,2.24µM*
COc1ccc(/C=C2\SC(N3CCc4ccccc4C3)=NC2=O)cc1,?,-1.9%,-1.6%,-4.1%,-31.8%,0.2%
C=CCOC(=O)C1=C(C)NC(=O)NC1c1ccc2c(c1)OCO2 (centres undefined),5.5%,15.0%,1.8%,-4.6%,.,-2.0%
Cc1ccc(NC(=S)N/N=C/c2c(C)nn(-c3ccccc3)c2N2CCCC2)cc1,-0.3%,24.8%,-2.6%,0.8%,.,3.1%
Cc1cc(NC(=O)NC(=O)c2ccc(F)cc2F)n[nH]1,7.57µM*,?,?,0.562µM*,11.2µM*,0.501µM*
Cc1cc(C)nc(N/N=C/c2ccccc2OCc2ccccc2)n1,?,?,-1.8%,0.8%,-1.7%,-1.5%
c1cncc(-c2nnc(-c3cccnc3)nn2)c1,?,?,-3.9%,4.8%,-89.8%,16.4%
Cc1nc(N)sc1N=Nc1ccc(Br)cc1,4.26µM*,?,?,1.26µM*,?,2.24µM*
CC1CCC(NC(=O)CCC(=O)N2CC(C)Oc3ccccc32)CC1 (centres undefined),?,?,6.3%,?,.,?
COc1ccc(C(CCN2CCOCC2)c2c(OC)cc(OC)c3c(-c4ccccc4)cc(=O)oc23)cc1 (centres undefined),.,-7.7%,-1.9%,.,.,.
O=C(COc1cccc(NC(=O)c2ccco2)c1)c1ccccc1,16.9µM*,?,0.1%,10.2%,-31.5%,7.0%
Cc1cccc(NC(=O)c2ccccc2O)c1C,13.5µM*,?,1.5%,?,10.9%,?
COc1ccc(-c2cccc(C(=O)Nc3ccc(C)cc3)c2)cc1,-17.8%,18.2%,0.5%,3.2%,-0.5%,-3.8%
CCOc1ccc2nc(NC(=O)C3CCN(C(=O)c4ccco4)CC3)sc2c1,15.1µM*,?,?,?,.,?
O=C(O)CSc1nnc(-c2ccncc2)n1CCc1ccccc1,1.8%[2.3 µM],-1.8%,0.2%,?,20.0%,1.1%
Cc1cc(C(=O)OCC(=O)Nc2c(F)cccc2F)c(C)n1-c1ccccc1,10.7µM*,-19.0%,15.6%,25.4%,-6.3%,24.4%
O=C(Nc1ccccc1N1CCOCC1)c1ccccc1NS(=O)(=O)c1ccc(F)c(F)c1,1.5%,20.6µM*,-18.0%,-3.5%,-39.3%,-4.1%
Cn1cccc1Cc1nnc(SCC(=O)NC2CCCCC2)n1-c1ccc(F)cc1,0.0%,-2.4%,-0.4%,-5.2%,-11.1%,1.3%
SMILES,FLuc modulator,ELG1 repair inh,ELG1 genotox,Rab9 promoter act,SMN2 splice up,NPC1 promoter act
Cc1cccc(C(=O)Nc2cc(C)ccc2NC(=O)COc2ccccc2)c1,0.5%,?,-5.3%,-3.2%,-7.1%,2.3%
COc1nccc(Nc2ccccc2)c1C#N,-0.7%,-2.0%,4.0%,0.6%,-2.2%,0.8%
COc1ccc(-c2noc(-c3ccc(NCC4CCCO4)c([N+](=O)[O-])c3)n2)cc1 (centres undefined),-9.8%,.,.,.,.,.
COc1ccc(-n2nnc(C(=O)Nc3ccccc3F)c2N)cc1,2.39µM*,.,.,.,7.08µM*,.
COc1ccc(-c2nnc(SCC(=O)NCc3cccs3)n2CC(C)C)cc1,3.8%,-6.2%,-1.1%,-4.2%,-23.7%,-1.2%
O=C(CSc1nnc(SCc2cccc3ccccc23)s1)N/N=C/c1c[nH]c2ccccc12,?,?,-6.1%,-1.0%,-26.0%,0.0%
Cn1c(CCN2CCN(c3ccccc3)CC2)nc2cc(NC(=O)c3ccco3)ccc21,-12.9%,-21.3%,-6.2%,4.47µM*,-14.2%,4.5%
Cc1ccccc1CC(=O)Nc1ccc2c(C)cc(=O)oc2c1,-0.7%,8.6%,3.3%,-0.7%,.,-2.2%
Cc1ccc(CNC(=O)CSc2ncc(S(=O)(=O)c3ccc(Br)cc3)c(=O)[nH]2)cc1,6.75µM*,.,.,.,-1.5%,.
COC(=O)c1ccc(/C=C2/SC(=S)N(CCCC(=O)Nc3ccccn3)C2=O)cc1,?,?,1.0%,-10.2%,-9.4%,-10.6%
CN1C(=O)/C(=C/c2ccc(OCc3ccc(C(=O)O)cc3)c(Cl)c2)NC1=S,-5.8%,3.4%,-3.6%,-3.6%,.,-0.7%
O=C(O)c1ccccc1C(=O)Nc1ccc(Oc2ccc3ccccc3c2)cc1,26.9µM*,?,2.6%,-3.0%,.,-2.8%
Cc1ccc(-c2cc(C(=O)Nc3ccccn3)c3ccccc3n2)o1,10.7µM*,?,-12.5%,2.6%,2.9%,-0.9%
COc1cccc(C=Nc2ccc3c(c2)CCC3)c1O,2.69µM*,-0.9%,6.3%,-1.3%,.,-5.5%
CCOc1ccc2nc(NC(=O)CSc3nnc(-c4ccncc4)n3CC3CCCO3)sc2c1 (centres undefined),2.39µM*,?,?,?,12.7%,?
CN(C)CCNC(=O)c1sc2cccc(F)c2c1Cl,2.7%,?,1.2%,-0.1%,-2.8%,1.1%
COc1cc(C(=O)NC(=S)Nc2ccc3c(c2)OCO3)cc(OC)c1OC,?,?,-1.6%,-9.8%,.,1.1%
COc1ccc(Br)cc1C(=O)Nc1cccc(NC(=O)c2ccco2)c1,23.9µM*,20.6µM*,-19.6%,-6.5%,.,1.5%
COc1ccc(NC(=O)C2CCN(Cc3cnn(-c4ccccc4)c3-n3cccc3)CC2)cc1OC,2.2%,.,.,.,12.2%,.
Cc1ccc(C2NC(=O)c3c(sc4c3CCN(C)C4)N2)s1 (centres undefined),12µM*,?,3.2%,?,-15.1%,?
COc1ccc2c(c1)CC/C2=N\OC(=O)c1ccccc1C,1.51µM*,?,?,?,-0.2%,?
Cc1csc(NC(=O)c2ccccc2O)n1,12µM*,?,?,?,2.3%,?
Cc1cccc(NC(=S)NNC(=O)c2ccco2)c1,?,?,1.1%,0.8%,19.1%,-3.4%
NS(=O)(=O)c1ccc(NC(=O)c2ccc(Cl)c(S(=O)(=O)NCc3ccco3)c2)cc1,0.8%,-5.2%,-0.6%,-2.0%,.,-4.4%
COc1cccc(C(=O)Nc2cccc(NC(=O)c3cccs3)c2)c1,21.3µM*,?,-1.5%,0.3%,.,0.6%
O=C(Oc1cccc2cccnc12)c1cccc([N+](=O)[O-])c1,-3.6%,10.9%,-6.1%,-18.1%,.,-10.3%

# Bioassay records from PubChem BioAssay.
